# Screen size: about 77,000 compounds; about 4,600 (6%) were called active. About 1% were inconclusive and are not listed. The full list was thinned out, with actives kept by preference. A number with no mark means an inactive call.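 How the source made its calls: active means mean inhibition above about 93%, with at least 55% of replicates each passing it (limit read from the data, passing the limit was not always enough); inconclusive means only one of those two conditions holds; inactive means neither condition holds.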
# Test: growth inhibition of T. cruzi in host fibroblasts – cell-based, beta-gal Tulahuen parasites, NIH3T3 host, luminescence, primary screen (AID 624255)
# Settings: T. cruzi beta-gal in NIH3T3, GalScreen luminescence, 90 h; at 8.34 µM; hits give high values
row,Structure (SMILES),inhibition
1,C[C@@H]1CCCCO[C@@H](CN(C)Cc2ccccc2)[C@H](C)CN([C@H](C)CO)C(=O)c2cc(NC(=O)Nc3cccc4ccccc34)ccc2O1,112% (active)
2,COCC(=O)N1CC[C@H]2[C@H](CO)Nc3ccc(-c4ccc(C(=O)N(C)C)cc4)cc3[C@H]21,90.6%
3,O=C(c1cccc(F)c1)N1CC[C@@H]2[C@@H](CO)Nc3ccc(C#Cc4cccc(F)c4)cc3[C@@H]21,110% (active)
4,COc1ccccc1CNC(=O)C[C@@H]1CC[C@H](NC(=O)CN(C)C)[C@@H](CO)O1,18.4%
5,C[C@H](CO)N1C[C@H](C)[C@H](CN(C)C(=O)Nc2ccc(F)cc2)Oc2ncc(-c3cc4ccccc4o3)cc2C1=O,119% (active)
6,C[C@@H]1CCCCO[C@H](CN(C)C(=O)Nc2cccc3ccccc23)[C@@H](C)CN([C@@H](C)CO)C(=O)c2cc(NC(=O)Nc3ccc(F)cc3)ccc2O1,91.1%
7,C[C@H](CO)N1C[C@H](C)[C@H](CN(C)Cc2ccc(C(F)(F)F)cc2)Oc2ccc(NS(=O)(=O)c3ccc(Cl)cc3)cc2C1=O,127% (active)
8,CO[C@@H]1CN(C)C(=O)c2cc(NC(=O)Nc3cccc(F)c3)ccc2OC[C@H](C)N(C)C[C@@H]1C,-11.1%
9,O=C(Nc1cc(F)ccc1F)N1CCCCN2[C@H](CO)[C@@H](c3ccc(-c4cncnc4)cc3)[C@H]2C1,106% (active)
10,Cc1ccccc1S(=O)(=O)Nc1ccc2c(c1)C(=O)N(C)[C@H]1CC[C@@H](CC(=O)O)O[C@H]1CO2,13.1%
11,CN1C(=O)c2cc(NC(=O)Cc3cccs3)ccc2OC[C@@H]2O[C@@H](CC(=O)N[C@@H]3CCN(Cc4ccccc4)C3)CC[C@H]21,50.2%
12,CCCNC(=O)C[C@@H]1C[C@H]2c3cc(NC(=O)Nc4ccccc4F)ccc3O[C@H]2[C@H](CO)O1,10.8%
13,C[C@@H]1CN([C@H](C)CO)S(=O)(=O)c2ccc(-c3ccccc3)cc2O[C@H]1CN(C)C(=O)C1CCC1,55%
14,Cc1noc(C)c1NC(=O)Nc1ccc2c(c1)C(=O)N([C@H](C)CO)C[C@@H](C)[C@H](CN(C)S(=O)(=O)c1ccc(Cl)cc1)OCCCC[C@H](C)O2,53.3%
15,COc1ccc(CN(C)C[C@H]2Oc3ccc(NS(=O)(=O)c4ccc(C)cc4)cc3C(=O)N([C@@H](C)CO)C[C@H]2C)cc1,37.9%
16,COc1ccc(S(=O)(=O)Nc2ccc3c(c2)C(=O)N([C@@H](C)CO)C[C@H](C)[C@@H](CN(C)Cc2ccc(C(F)(F)F)cc2)O3)cc1,105% (active)
17,CCCC#Cc1cnc2c(c1)C(=O)N([C@H](C)CO)C[C@@H](C)[C@@H](CN(C)C(=O)Nc1ccccc1F)O2,11.2%
18,COc1ccc(NC(=O)N(C)C[C@@H]2Oc3c(NC(=O)NC4CCCCC4)cccc3C(=O)N([C@@H](C)CO)C[C@@H]2C)cc1,99.3% (active)
19,O=C(Nc1ccc(C(F)(F)F)cc1)N[C@@H]1CC[C@H](CCNC(=O)c2ccccc2F)O[C@H]1CO,-57%
20,O=C(C[C@H]1CC[C@H]2[C@@H](COC[C@@H](O)CN2S(=O)(=O)c2cccc(Cl)c2)O1)NC1CCCC1,-59.2%

row,Structure (SMILES),inhibition
1,O=S(=O)(Cc1ccccc1)N1CCCCN2[C@H](CO)[C@@H](c3ccc(-c4cncnc4)cc3)[C@H]2C1,91%
2,N#Cc1ccc(-c2ccc3c(c2)[C@H]2[C@H](CCN2Cc2ccc4c(c2)OCO4)[C@@H](CO)N3)cc1,79.2%
3,CC(C)NC(=O)N(C)C[C@@H]1Oc2ncc(-c3ccc(C(=O)N(C)C)cc3)cc2C(=O)N([C@H](C)CO)C[C@H]1C,35.4%
4,O=C(NCC1CCCCC1)[C@H]1[C@H](CO)[C@H]2Cn3c(cccc3=O)[C@H]2N1C(=O)CC1CC1,101% (active)
5,C[C@@H](O)C#Cc1ccc([C@@H]2[C@H]3CN(C(=O)c4ccc5c(c4)OCO5)CCCCN3[C@H]2CO)cc1,71.8%
6,CCNC(=O)Nc1ccc2c(c1)C(=O)N(C)[C@@H]1CC[C@@H](CC(=O)NC3CCCCC3)O[C@H]1CO2,12.5%
7,CN(C)C(=O)[C@@H]1[C@@H](CO)[C@@H]2Cn3c(cccc3=O)[C@@H]2N1C(=O)C1CCC1,-8.64%
8,C[C@@H]1CN([C@@H](C)CO)C(=O)CCCn2cc(nn2)CO[C@@H]1CN(C)S(=O)(=O)c1ccccc1F,112% (active)
9,COc1ccc(-c2ccc([C@@H]3[C@@H](CO)N4CCCCN(C(=O)NC(C)C)C[C@H]34)cc2)cc1,73.2%
10,O=C([C@H]1[C@H](CO)[C@H]2Cn3c(ccc(C4=CCCCC4)c3=O)[C@@H]1N2)N1CCCCC1,60.4%
11,CC(C)C#Cc1ccc([C@H]2[C@@H](CO)N3CCCCN(C(=O)Nc4ccccc4)C[C@H]23)cc1,49.6%
12,Cn1cnc(S(=O)(=O)N2C[C@@H](O)COC[C@@H]3O[C@H](CC(=O)NCc4ccc(F)cc4)CC[C@H]32)c1,-30.6%
13,CN1c2ccc(-c3ccccc3F)cc2[C@H]2[C@H](CCN2C(=O)Cc2ccccn2)[C@H]1CO,81%
14,CN1CCN(C(=O)C[C@H]2CC[C@H]3[C@H](COc4ccc(NC(=O)C5CC5)cc4C(=O)N3C)O2)CC1,14.2%
15,O=C([C@@H]1[C@@H](CO)[C@@H]2Cn3c(ccc(-c4ccccc4F)c3=O)[C@H]1N2C(=O)C1CCC1)N1CCCCC1,-49%
16,COc1ccc(NC(=O)N(C)C[C@@H]2OCCCC[C@@H](C)Oc3ccc(NC(=O)C4CCCCC4)cc3C(=O)N([C@@H](C)CO)C[C@@H]2C)cc1,36.5%
17,C[C@@H]1CCCCO[C@@H](CN(C)Cc2ccc(C(=O)O)cc2)[C@H](C)CN([C@@H](C)CO)C(=O)c2cc(NC(=O)C3CCCCC3)ccc2O1,-8.6%
18,CCNC(=O)Nc1ccc2c(c1)C(=O)N(C)[C@H]1CC[C@H](CC(=O)NCC3CCCCC3)O[C@@H]1CO2,25.8%
19,CCCNC(=O)[C@@H]1[C@@H](CO)[C@@H]2Cn3c(ccc(/C=C/c4ccccc4)c3=O)[C@H]1N2CCC,59.6%
20,C[C@H]1CN([C@@H](C)CO)S(=O)(=O)c2ccc(C#CCN(C)C)cc2O[C@H]1CN(C)C(=O)c1ccccc1F,36.4%
